The target of experiment [1] is Cytochrome P450 2C19 (Homo sapiens) (UniProt P33261). The experiment in a line: Cytochrome P450 Family 2 Subfamily C Member 19 (CYP2C19) small molecule antagonists: luciferase reporter qHTS assay (AID 1671197). Also: nearly all actives have a fitted effect of over 65% in size. Also: potency is read from the fitted curve at half-maximal effect. As to activity change, negative = inhibition: series mostly up to about 120 µM. An outline of the steps: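 Inhibition of CYP2C19 was scored from loss of luminescence in a P450-Glo proluciferin substrate assay, NADPH-started and run 1 h at 37C, with ketoconazole as positive control.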

The target in experiment [2] is Cytochrome P450 2C9 (Homo sapiens) (UniProt P11712). The experiment in a line: Cytochrome P450 Family 2 Subfamily C Member 9 (CYP2C9) small molecule antagonists: luciferase reporter qHTS assay (AID 1671198). Also: nearly all actives have a fitted effect of over 50% in size. Also: potency is read from the fitted curve at half-maximal effect. As to activity change, negative = inhibition: series mostly up to about 120 µM. An outline of the steps:
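P450-Glo proluciferin substrate with CYP2C9 enzyme; 10 min RT preincubation, then NADPH regeneration 1 h at 37C; luciferin detection reagent 20 min RT, luminescence in relative luminescence units.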

The target in experiment [3] is Voltage-gated inwardly rectifying potassium channel KCNH2 (Homo sapiens) (UniProt Q12809). As to the kind of experiment: Human Ether-a-go-go-Related Gene (hERG) channel small molecule antagonists: fluorescence cell-based qHTS assay (AID 1671200). Also: nearly all actives have a fitted effect of over 50% in size. Also: potency is read from the fitted curve at half-maximal effect.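 As to activity change, negative = inhibition: hERG-expressing U2OS cells given a thallium stimulus after FluxOR II dye loading; series mostly up to about 77 µM.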 An outline of the steps:
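In this thallium-flux screen, overnight-cultured U2OS cells bearing the channel are dye-loaded in darkness for an hour, rested 10 min at room temperature, and then monitored kinetically at 480/540 nm for two minutes post-stimulus.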

The target in experiment [4] is Cytochrome P450 3A4 (Homo sapiens) (UniProt P08684). The experiment in a line: Cytochrome P450 Family 3 Subfamily A Member 4 (CYP3A4) small molecule antagonists: luciferase reporter qHTS assay (AID 1671201). Also: nearly all actives have a fitted effect of over 50% in size. Also: potency is read from the fitted curve at half-maximal effect. As to activity change, negative = inhibition: series mostly up to about 120 µM. A digest of the protocol:
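CYP3A4 activity was followed with a P450-Glo proluciferin substrate. Test compounds in DMSO were preincubated 10 min; NADPH regeneration then ran 1 h, and light output was read 20 min after detection reagent.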

The target in experiment [5] is Cytochrome P450 1A2 (Homo sapiens) (UniProt P05177). As to the kind of experiment: Cytochrome P450 Family 1 Subfamily A Member 2 (CYP1A2) small molecule antagonists: luciferase reporter qHTS assay (AID 1671199). Also: series mostly up to about 120 µM; nearly all actives have a fitted effect of over 50% in size. A digest of the protocol:
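Steps: enzyme-substrate mix dispensed; test compounds and furafylline control pinned in; 10 min room temperature; NADPH regeneration solution added, 1 h; reaction stopped with luciferin detection reagent; luminescence read after 20 min.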

Molecules are shown by their SMILES. Results filed as inconclusive are left out. Values without a mark were called inactive. Active and inactive are the calls of the source. Calls follow the shape of the dose curve; as a rule, active = well fitted curve in the direction sought with a large enough effect in the repeat runs; inconclusive = weak or mixed curves; inactive = no such curve, though single readings can be large; an effect the other way counts as inactive or inconclusive.
% is scaled to controls: 0 for no effect and ±100 for the full control effect.

Chain of Voltage-gated inwardly rectifying potassium channel KCNH2 (Homo sapiens) (Q12809 whole entry, looked up): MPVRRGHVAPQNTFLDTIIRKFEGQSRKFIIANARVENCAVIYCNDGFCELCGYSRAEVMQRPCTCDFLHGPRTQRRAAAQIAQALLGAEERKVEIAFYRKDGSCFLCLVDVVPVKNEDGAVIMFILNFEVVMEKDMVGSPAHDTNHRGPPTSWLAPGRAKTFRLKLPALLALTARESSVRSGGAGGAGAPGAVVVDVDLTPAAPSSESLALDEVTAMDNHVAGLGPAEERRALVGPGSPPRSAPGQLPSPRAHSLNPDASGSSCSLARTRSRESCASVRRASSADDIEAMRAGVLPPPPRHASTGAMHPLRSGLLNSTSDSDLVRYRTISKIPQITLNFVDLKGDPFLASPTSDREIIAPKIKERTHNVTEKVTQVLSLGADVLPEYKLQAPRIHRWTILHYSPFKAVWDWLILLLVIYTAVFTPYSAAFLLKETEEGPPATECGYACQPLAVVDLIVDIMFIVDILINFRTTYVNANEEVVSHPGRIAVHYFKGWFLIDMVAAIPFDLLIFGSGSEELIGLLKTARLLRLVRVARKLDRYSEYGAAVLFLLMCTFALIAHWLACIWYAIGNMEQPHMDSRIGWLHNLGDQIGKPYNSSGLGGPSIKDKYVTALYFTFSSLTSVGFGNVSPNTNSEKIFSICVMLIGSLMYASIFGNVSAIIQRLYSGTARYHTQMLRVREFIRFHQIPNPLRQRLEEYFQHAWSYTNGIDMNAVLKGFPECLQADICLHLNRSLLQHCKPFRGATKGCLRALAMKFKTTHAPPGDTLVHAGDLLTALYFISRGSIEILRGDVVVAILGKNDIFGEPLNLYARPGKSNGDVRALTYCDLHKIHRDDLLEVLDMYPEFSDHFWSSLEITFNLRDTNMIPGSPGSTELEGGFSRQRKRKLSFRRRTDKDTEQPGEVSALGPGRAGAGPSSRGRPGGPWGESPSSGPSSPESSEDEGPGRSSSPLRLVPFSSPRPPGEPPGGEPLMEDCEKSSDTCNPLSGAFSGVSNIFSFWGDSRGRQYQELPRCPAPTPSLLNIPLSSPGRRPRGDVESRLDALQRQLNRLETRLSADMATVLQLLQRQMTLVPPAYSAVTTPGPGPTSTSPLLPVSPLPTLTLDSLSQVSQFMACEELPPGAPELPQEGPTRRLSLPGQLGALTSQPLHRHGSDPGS
Chain of Cytochrome P450 2C19 (Homo sapiens) (P33261 whole entry, looked up): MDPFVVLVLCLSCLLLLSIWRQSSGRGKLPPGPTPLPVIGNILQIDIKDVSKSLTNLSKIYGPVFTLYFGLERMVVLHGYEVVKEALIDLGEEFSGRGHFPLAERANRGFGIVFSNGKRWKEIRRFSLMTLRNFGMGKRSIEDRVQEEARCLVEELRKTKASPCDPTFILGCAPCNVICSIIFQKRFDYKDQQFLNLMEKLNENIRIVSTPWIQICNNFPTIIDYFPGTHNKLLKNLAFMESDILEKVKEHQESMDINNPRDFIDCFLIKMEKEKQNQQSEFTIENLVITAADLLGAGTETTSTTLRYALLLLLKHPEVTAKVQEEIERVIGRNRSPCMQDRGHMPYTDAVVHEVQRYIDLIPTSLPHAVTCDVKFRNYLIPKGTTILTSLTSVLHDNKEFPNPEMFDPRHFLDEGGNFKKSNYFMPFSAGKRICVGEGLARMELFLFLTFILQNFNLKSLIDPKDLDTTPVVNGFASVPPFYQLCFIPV
Chain of Cytochrome P450 3A4 (Homo sapiens) (P08684 whole entry, looked up): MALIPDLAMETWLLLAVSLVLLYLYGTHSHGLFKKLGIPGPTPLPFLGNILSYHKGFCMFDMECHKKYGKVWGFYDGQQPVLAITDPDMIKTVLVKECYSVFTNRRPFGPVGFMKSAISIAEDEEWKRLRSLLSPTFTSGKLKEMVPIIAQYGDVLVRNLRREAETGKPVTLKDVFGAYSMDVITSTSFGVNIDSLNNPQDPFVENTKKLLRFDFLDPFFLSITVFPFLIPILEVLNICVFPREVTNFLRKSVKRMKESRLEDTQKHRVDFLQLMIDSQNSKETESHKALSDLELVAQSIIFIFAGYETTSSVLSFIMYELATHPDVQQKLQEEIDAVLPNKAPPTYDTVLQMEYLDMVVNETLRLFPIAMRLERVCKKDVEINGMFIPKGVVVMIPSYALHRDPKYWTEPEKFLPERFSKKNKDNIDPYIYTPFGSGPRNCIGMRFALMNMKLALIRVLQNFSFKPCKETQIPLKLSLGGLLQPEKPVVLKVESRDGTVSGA
Chain of Cytochrome P450 2C9 (Homo sapiens) (P11712 whole entry, looked up): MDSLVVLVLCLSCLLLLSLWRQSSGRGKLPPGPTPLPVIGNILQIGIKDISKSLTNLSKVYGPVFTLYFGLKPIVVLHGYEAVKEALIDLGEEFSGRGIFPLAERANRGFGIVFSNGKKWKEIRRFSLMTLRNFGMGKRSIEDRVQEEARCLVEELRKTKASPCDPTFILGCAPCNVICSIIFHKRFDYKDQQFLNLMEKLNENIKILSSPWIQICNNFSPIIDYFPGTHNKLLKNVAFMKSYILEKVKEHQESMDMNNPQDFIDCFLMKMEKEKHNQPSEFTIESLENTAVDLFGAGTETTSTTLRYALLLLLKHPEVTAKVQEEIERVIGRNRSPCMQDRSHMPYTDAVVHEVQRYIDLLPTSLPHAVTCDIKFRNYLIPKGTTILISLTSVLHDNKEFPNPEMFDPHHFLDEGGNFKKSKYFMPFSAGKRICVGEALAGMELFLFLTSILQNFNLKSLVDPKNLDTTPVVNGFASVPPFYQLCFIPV
Chain of Cytochrome P450 1A2 (Homo sapiens) (P05177 whole entry, looked up): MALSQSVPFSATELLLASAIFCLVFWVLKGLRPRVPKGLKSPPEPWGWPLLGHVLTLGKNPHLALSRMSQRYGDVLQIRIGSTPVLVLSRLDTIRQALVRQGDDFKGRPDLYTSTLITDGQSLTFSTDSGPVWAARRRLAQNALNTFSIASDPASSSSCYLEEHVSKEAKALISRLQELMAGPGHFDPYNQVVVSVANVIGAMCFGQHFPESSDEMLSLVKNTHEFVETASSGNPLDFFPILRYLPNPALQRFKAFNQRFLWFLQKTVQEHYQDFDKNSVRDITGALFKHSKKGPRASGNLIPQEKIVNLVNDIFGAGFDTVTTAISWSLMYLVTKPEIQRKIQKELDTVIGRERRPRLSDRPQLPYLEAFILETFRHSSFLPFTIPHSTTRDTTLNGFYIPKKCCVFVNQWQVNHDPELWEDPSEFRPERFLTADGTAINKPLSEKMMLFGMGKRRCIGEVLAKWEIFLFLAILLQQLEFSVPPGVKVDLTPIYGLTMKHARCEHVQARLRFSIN

Turning to `CC1=CCCC(C)(C)C12CCC(C)O2` (stereo unspecified), the Potency result in experiment [1] and in experiment [3] was “inactive” each time. Besides, the Potency in experiment [2] and in experiment [4] was 79.6 µM (active) throughout.

Take `Cc1ncc(CO)c(C=O)c1O`: the Potency result in experiment [1], in experiment [2], in experiment [3] and in experiment [4] was “inactive” each time.

Consider `Cc1ccc(C(=O)Oc2ccc(C(O)CNC(C)(C)C)cc2OC(=O)c2ccc(C)cc2)cc1` (stereo unspecified), for which the Potency entry in experiment [1] and in experiment [5] was “inactive” in each case.

For `O=C(O)c1ccco1`, the Potency entry in experiment [1], in experiment [2], in experiment [3] and in experiment [4] was “inactive” in each case.

In the case of `COc1ccc(S(=O)(=O)N2C(=O)[C@@](c3ccccc3OC)(N3C[C@H](O)C[C@H]3C(=O)N(C)C)c3cc(Cl)ccc32)c(OC)c1`, the Potency was 31.7 µM (active) in experiment [1], 39.9 µM (active) in experiment [2] and 0.0894 µM (active) in experiment [4].

Regarding `C/C=C/C(=O)CC`, the Potency result in experiment [1] was “inactive”. The values for the activity change, negative = inhibition in experiment [2] and in experiment [3] were -11% [at 23.6 µM] and 2.39% [at 15.8 µM], respectively.

Take `CC(CC=O)c1ccccc1` (stereo unspecified): the Potency in experiment [1] is 15.9 µM (active); in experiment [2], 31.7 µM (active); in experiment [4], 20 µM (active).

For `CCCCOC(=O)CCCCCCCC(=O)OCCCC`, the values for the Potency in experiment [1] and in experiment [2] were 35.6 µM (active) and 44.8 µM (active), respectively. In addition, the Potency entry in experiment [3] and in experiment [4] was “inactive” throughout.

In the case of `NCc1ccccc1Sc1ccccc1CO`, the Potency in experiment [1] was 21.9 µM (active); in experiment [2] it was 9.77 µM (active). Further, in experiment [3], the Potency entry is “inactive”.

For the molecule `Cc1cccc(C)c1NC(=O)CN(CC(=O)O)CC(=O)O`, the Potency result in experiment [1], in experiment [2], in experiment [3] and in experiment [4] was “inactive” throughout.

For `CCOC(=O)C1=C[C@]2(CC)CCCN3CCc4c(n1c1ccccc41)[C@@H]32`, the Potency entry in experiment [1] and in experiment [5] was “inactive” each time. Moreover, the Potency in experiment [3] is 0.151 µM (active).

Consider `OCCNCc1ccccc1`, for which the Potency in experiment [1] is 44.8 µM (active). Besides, the Potency entry in experiment [2] and in experiment [4] was “inactive” each time.

`O=CC1CC=CCC1` (stereo unspecified): the Potency result in experiment [1], in experiment [2] and in experiment [3] was “inactive” in each case.

As for `Nc1ccccc1S(=O)(=O)c1ccccc1`, the Potency entry in experiment [1], in experiment [2] and in experiment [3] was “inactive” in each case.

(Values after PubChem BioAssay (Tox21).)
